Data on 40 compounds can be found in PubChem BioAssay (NCATS).

Several values for one entry are separate records, joined by “and”; a condition that tells them apart may be missing. Equal values may be shown once. Records with an inconclusive call do not appear. A number with no mark means an inactive call. Activity calls are given as the source filed them. Calls come from the whole dose curve; as a rule, active = well fitted inhibition curve with a large enough effect; inconclusive = small, poorly fitted or top-dose-only effect; inactive = flat fitted curve, though single readings scatter. Where a SMILES comes first, the peptide text is derived from it. Bridges are numbered along the chain shown (N, C = ends). [ ]: non-standard residue; d: D form. Orn = NCCC[C@H](N)C(=O)O; Mpa = O=C(O)CCS
% is set by controls: 0 for no effect and ±100 for the full control effect; potency is the fitted concentration of half-maximal effect.

This test relates to KB-3-1. The experiment in a line: Cytotoxic Profiling of Annotated Libraries Using Quantitative High-Throughput Screening (AID 1296008). Note: nearly all actives have a fitted effect of over 60% in size. The note with it: Five cell lines viability, CellTiter-Glo ATP luminescence, 48-72 h; max response: hits give low values. The gist of the method: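 Cells exposed to compounds for 48 or 72 hr at 37 degrees Celsius. Viability read as ATP-coupled luminescence with CellTiter-Glo after 10 min at room temperature.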
(In general: Cellular ATP, detected with luciferase, serves as a proxy for viable cell number.)
Consider `O=C(O)c1ccccc1[O-].O=C(O)c1ccccc1[O-].[Zn+2]`, for which the max response was -8.24%.

With `Cc1ccccc1CNc1ncnc2c1ncn2[C@@H]1O[C@H](CO)[C@@H](O)[C@H]1O`, the max response was -19%.

Take `Cc1cc2ncc(C(=O)NCC(C)(C)NCC(=O)N3CCC[C@H]3C#N)cn2n1`: the max response is 3.28%.

On to `CCCCCCCCCC(=O)O`, for which the max response was -12.8%.

Turning to `COc1ccc(CCNCC(O)COc2cccc(C)c2)cc1OC` (stereo not given), the max response was -6.7%.

`NCCCC[C@H](NC(=O)[C@@H]1CCCN1C(=O)[C@@H]1CSSC[C@H](NC(=O)CNC(=O)CNC(=O)CN)C(=O)N[C@@H](Cc2ccc(O)cc2)C(=O)N[C@@H](Cc2ccccc2)C(=O)N[C@@H](CCC(N)=O)C(=O)N[C@@H](CC(N)=O)C(=O)N1)C(=O)NCC(N)=O` (H-GGGCYFQNCPKG-NH2; disulfide 4-9): the max response is -6.41%.

Take `CN=C(NC)NCc1ccccc1`: the max response was -10.8%.

As for `C[C@]12CC[C@@H]3c4ccc(OS(=O)(=O)O)cc4CC[C@H]3[C@@H]1CCC2=O`, the max response is 3.98%.

For `Nc1c(CC(=O)O)cccc1C(=O)c1ccccc1`, the max response was -7.36% and -8.46%.

`COc1cc(C[C@@H]2NCCc3cc(O)c(O)cc32)cc(OC)c1OC`: the max response is -8.11%.

As to `CO[C@@H]1[C@@H](O[C@@H]2O[C@H](C)[C@@H](O[C@H]3C[C@@](C)(O)[C@@H](OC(=O)CC(C)C)[C@H](C)O3)[C@H](N(C)C)[C@H]2O)[C@@H](CC=O)C[C@@H](C)[C@@H](O)/C=C/C=C/C[C@@H](C)OC(=O)C[C@H]1O`, the max response was -0.235%.

For the compound `CCOc1ccc(C[C@H]2NC(=O)CCSSC[C@@H](C(=O)N3CCC[C@H]3C(=O)N[C@@H](CCCN)C(=O)NCC(N)=O)NC(=O)[C@H](CC(N)=O)NC(=O)[C@H]([C@@H](C)O)NC(=O)[C@H]([C@@H](C)CC)NC2=O)cc1` ([Mpa][dY](Et)ITNCP[Orn]G-NH2; disulfide 1-6), the max response is -2.06%.

With `COC[C@H](c1ccc(C(F)(F)F)cc1)N1CCN(C2(C)CCN(C(=O)c3c(C)ncnc3C)CC2)C[C@H]1C`, the max response was -20%.

`CO[C@H]1C[C@H](O[C@H]2[C@H](C)O[C@@H](O[C@@H]3/C(C)=C/C[C@@H]4C[C@@H](C[C@]5(C=C[C@H](C)[C@@H](C6CCCCC6)O5)O4)OC(=O)[C@@H]4C=C(C)[C@@H](O)[C@H]5OC/C(=C\C=C\[C@@H]3C)[C@]54O)C[C@@H]2OC)O[C@@H](C)[C@@H]1O`: the Potency is 20.6 µM (active).

With `NCCCC[C@H](NC(=O)[C@@H]1CCCN1C(=O)[C@@H]1CSSC[C@H](N)C(=O)N[C@@H](Cc2ccccc2)C(=O)N[C@@H](Cc2ccccc2)C(=O)N[C@@H](CCC(N)=O)C(=O)N[C@@H](CC(N)=O)C(=O)N1)C(=O)NCC(N)=O`, the max response is -12.7%.

Take `Cn1nnnc1SCC1=C(C(=O)O)N2C(=O)[C@@H](NC(=O)[C@H](OC=O)c3ccccc3)[C@H]2SC1`: the max response was -7.31%.

For the compound `CC(CN1c2ccccc2Sc2ccc(S(=O)(=O)N(C)C)cc21)N(C)C` (stereo not given), the max response is -2.65%.

In the case of `CN(C)CCOc1ccccc1Cc1ccccc1` (tested in a mixture with another compound), the max response was 0.128%.

Consider `C=C1C(=C/C=C2\CCC[C@]3(C)[C@@H]([C@H](C)CCCC(C)(C)O)CC[C@@H]23)C[C@@H](O)C[C@@H]1O`, for which the max response is 4.02%.

`O=C(O)c1cc2ccccc2c(Cc2c(O)c(C(=O)O)cc3ccccc23)c1O`: the max response is -8.98%.

In the case of `C=C1C(=O)O[C@H]2CC(=C)[C@H]3CC[C@@](C)(O)[C@@H]3CC12` (stereo not given in full), the max response was -21.5%.

On to `COC(=O)C[C@](O)(CCCC(C)(C)O)C(=O)O[C@@H]1C(OC)=CC23CCCN2CCc2cc4c(cc2[C@H]13)OCO4` (stereo not given in full), for which the Potency is 0.058 µM (active).

On to `CCCC(=O)N1CCCN(c2nc(N)c3cc(OC)c(OC)cc3n2)CC1`, for which the max response is -12.4%.

For `C[N+](C)(CCCCCC[N+](C)(C)C1c2ccccc2-c2ccccc21)C1c2ccccc2-c2ccccc21`, the max response was -17.2%.

`CCCCCCCCCCCCCCCC(=O)OC/C=C(C)/C=C/C=C(C)/C=C/C1=C(C)CCCC1(C)C`: the max response was -13.6%.

On to `CCCCC(=O)O`, for which the max response was -12.9% and -9.7%.

On to `CC#CCC(C)[C@H](O)/C=C/[C@@H]1[C@H]2C/C(=C/CCCC(=O)O)C[C@H]2C[C@H]1O` (stereo not given in full), for which the max response was -19%.

Regarding `CCOC(=O)COc1ccc2c(=O)cc(-c3ccccc3)oc2c1`, the max response is -2% and -15.3%.

With `CCC(C)(OC(C)=O)C(=O)O[C@H]1[C@H](OC(C)=O)[C@]2(CO)[C@H](O)[C@H](O)[C@]3(C)C(=CCC4[C@@]5(C)CC[C@H](O[C@@H]6O[C@H](C(=O)O)[C@@H](O)[C@H](O[C@@H]7OC[C@H](O)[C@H](O[C@@H]8OC[C@H](O)[C@H](O)[C@H]8O)[C@H]7O)[C@H]6O[C@@H]6O[C@H](CO)[C@@H](O)[C@H](O)[C@H]6O)C(C)(C)C5CC[C@]43C)[C@@H]2CC1(C)C` (stereo not given in full), the max response was -16.4%.

With `CC1(C)CN(C(=O)c2ccc(-c3cccc4nc(NC(=O)C5CC5)nn34)cc2)C1`, the outcome was inactive.

`CS(=O)(=O)OCCCNCCCOS(C)(=O)=O`: the max response was -5.57%.

On to `CCCN(CC)C(CC)C(=O)Nc1c(C)cccc1C` (stereo not given), for which the max response was -6.86%.

In the case of `CC(NC(=O)Cc1cc(F)cc(F)c1)C(=O)NC1C(=O)N(C)c2ccccc2-c2ccccc21` (stereo not given), the Potency was 16.4 µM (active).

On to `CN1CCN(C2=Nc3ccccc3Cc3ccccc32)CC1`, for which the max response was 2.98%.

In the case of `CCCCCC(O)/C=C/C=O` (stereo not given), the max response is -19%.

Regarding `Cc1cccc(C)c1N(CCCc1cccnc1)C(=O)C(C)N` (stereo not given), the max response is -6.26%.

As to `O=c1[nH]cnc2[nH]cc(CN3CCCCC3)c12`, the max response is -7.83%.

`CC(C(=O)O)c1ccc(C2CCCCC2)c2ccccc12` (stereo not given): the max response is -20.6%.

With `C/C(=C(\CCOC(=O)c1ccccc1)SS/C(CCOC(=O)c1ccccc1)=C(/C)N(C=O)Cc1cnc(C)nc1N)N(C=O)Cc1cnc(C)nc1N`, the max response is -12.4%.

On to `CCn1c(=O)c(-c2ccc(-c3cncs3)cc2Cl)cc2cnc(Nc3ccc(N4CCN(C)CC4)cc3)nc21`, for which the Potency is 10.3 µM (active).
